Laboratory results from PubChem BioAssay.
Values without a mark were called inactive.

test: viability profiling in MM1S myeloma cells – cell-based, resazurin fluorescence, basal, 24 h, PK04 Diversity Set, profiling panel (AID 1174); details: higher = more signal, called active from +8 up or from −8 down;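 further: MM1S multiple myeloma cell line; test concentration not given here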

Question: Which z-score does the source give for `COC(=O)[C@@]1(Cc2ccc(F)cc2)[C@H]2c3cc(C(=O)N4CCCC4)n(Cc4ccc(S(C)(=O)=O)cc4)c3C[C@H]2CN1C(=O)c1ccccc1` here?
Answer: The z-score was -1.03.

Question: With `CO[C@H]1O[C@H](CO)[C@@H](OC(=O)Nc2ccc(C(F)(F)F)cc2)[C@H](OC(=O)Nc2ccc3c(c2)OCO3)[C@@H]1OC(=O)Nc1ccc2c(c1)OCO2` as the compound, how does the z-score read?
Answer: The z-score was -2.45.

Question: Which z-score does the source give for `O=C1O[C@@H](c2ccccc2)[C@@H](c2ccccc2)N2[C@@H](c3ccccc3OCCO)[C@]3(C(=O)Nc4ccccc43)[C@@H](C(=O)Nc3nc4ccccc4s3)[C@H]12` here?
Answer: Its z-score is -2.95.

Question: With `Cc1ccc(S[C@]2(C(=O)NCCCN(C)C)CC(=O)N(Cc3cc(C(F)(F)F)cc(C(F)(F)F)c3)[C@@H]2c2ccc(CO)cc2I)cc1` as the compound, how does the z-score read?
Answer: Its z-score is -3.04.

Question: Which z-score does the source give for `O=C1c2ccccc2[C@](Cc2ccccc2I)(C(=O)NCC(F)(F)F)[C@H](c2ccc(CO)cc2)N1Cc1ccccc1Cl` here?
Answer: The z-score was 0.519.

Question: With `O=C(NCCN1CCOCC1)[C@@H]1c2ccccc2C(=O)N(C2CCCCC2)[C@H]1c1ccc(CO)cc1` as the compound, how does the z-score read?
Answer: Its z-score is 0.528.

Question: Which z-score does the source give for `CC#CC(=O)Oc1ccccc1C=CC(=O)OCC` here?
Answer: The z-score was 0.302.

Question: Which z-score does the source give for `COC(=O)[C@@]1(CCS(=O)(=O)c2ccccc2)N=C(c2ccc(OCCCO)cc2)O[C@H]1c1ccccc1CN=[N+]=[N-]` here?
Answer: The z-score was -3.13.

Question: For `C=CC1(C(=O)OC)CC=C(C(=O)OC)CC1` (stereo not given), which z-score is on record?
Answer: The z-score was 0.501.

Question: With `CC(C)C(CO)N1C(=O)[C@@H]2C3C(=O)OCCC/C=C\[C@H]3OC23C=CCN(CCN2CCOCC2)C(=O)[C@@H]13` (stereo not given in full) as the compound, how does the z-score read?
Answer: Its z-score is -0.686.

Question: Which z-score does the source give for `COc1cc(C(O)C2C=CC3C(=O)NC(=O)C3N2Nc2ccccn2)cc(OC)c1OC` (stereo not given) here?
Answer: The z-score was -1.57.

Question: For `COC(=O)[C@@]1(Cc2ccccc2)[C@H]2c3cc(C(=O)N4CCCC4)n(Cc4ccc(S(C)(=O)=O)cc4)c3C[C@H]2CN1C(=O)c1ccccc1`, which z-score is on record?
Answer: Its z-score is -0.774.

Question: For `C=C[C@@H](COC(=O)OC(C)(C)C)N(Cc1ccc(OC)cc1)S(=O)(=O)c1ccc(Br)cc1`, which z-score is on record?
Answer: Its z-score is 0.67.

Question: With `COC(=O)[C@H](Cc1ccccc1)N[C@@H](/C=C/C1CC1)[C@H](O)Cc1ccccc1` as the compound, how does the z-score read?
Answer: Its z-score is 0.488.

Question: For `O=C1c2ccccc2[C@](Cc2ccccc2I)(C(=O)NCCN2CCOCC2)[C@H](c2ccc(CO)cc2)N1C1CCCCC1`, which z-score is on record?
Answer: Its z-score is -0.526.

Question: For `CCOC(=O)[C@H]1C/C=C/C[C@H](C(=O)OCC)C(=O)O[C@H]2[C@@H](OC)O[C@H](CO)[C@@H](OC(=O)c3c(OC)cccc3OC)[C@@H]2OC1=O`, which z-score is on record?
Answer: Its z-score is -3.73.

Question: For `CCOC(=O)C[C@H]1[C@H](OC(=O)c2ccc(C(=O)c3ccccc3)cc2)[C@@H](NC(=O)c2ccc3ccccc3c2)c2cc(OCCCO)ccc2N1C(=O)Cc1ccc(OC)cc1`, which z-score is on record?
Answer: Its z-score is 0.238.

Question: With `CCC(CC)C(O)C1C=CC2C(=O)NC(=O)C2N1Nc1ccccn1` (stereo not given) as the compound, how does the z-score read?
Answer: Its z-score is -1.76.

Question: Which z-score does the source give for `COc1ccc([Si](C)(C)[C@H]2[C@H](CC(=O)N3Cc4ccccc4C[C@H]3CO)O[C@@]3(C(=O)N(Cc4cccc(N5CCC5=O)c4)c4ccccc43)[C@@H]2C)cc1` here?
Answer: Its z-score is -2.31.

Question: For `OCCCC1=CC(c2cccs2)N(Cc2cc3c(cc2Br)OCO3)CC1` (stereo not given), which z-score is on record?
Answer: The z-score was -0.643.

Question: For `CCCCCCc1nc(-c2ccc(OC)nc2)cc2c1[Si](C(C)C)(C(C)C)O[C@H]2c1ccccc1`, which z-score is on record?
Answer: The z-score was 0.0809.

Question: With `COc1ccc([Si](C)(C)[C@H]2[C@H](CCO)O[C@@]3(C(=O)N(Cc4ccc(N(C=O)c5ccccc5)cc4)c4ccccc43)[C@@H]2C)cc1` as the compound, how does the z-score read?
Answer: Its z-score is -3.71.

Question: With `O=C(NCCO)C1=C[C@H](Oc2ccccc2I)[C@@H](O)[C@H](N(Cc2ccco2)C(=O)Cc2ccccc2)C1` as the compound, how does the z-score read?
Answer: The z-score was -0.123.

Question: For `C=C[C@H](C)[C@@H](OC(=O)Nc1ccc(OC)cc1)c1ccc(O)c2ccccc12`, which z-score is on record?
Answer: Its z-score is -4.56.

Question: Which z-score does the source give for `C=C(COC)/C(=C/C[C@H](OC(C)=O)c1ccc(CO)o1)c1cc(C(=O)OC)ccc1OC` here?
Answer: The z-score was -0.891.

Question: For `COC(=O)[C@@]1(Cc2ccccc2)[C@H]2c3cc(C(=O)N(C)C)n(Cc4ccsc4Br)c3C[C@H]2CN1C(=O)c1ccccc1`, which z-score is on record?
Answer: The z-score was -1.74.

Question: For `COc1ccc([Si](C)(C)[C@@H]2[C@@H](CCO)O[C@]3(C(=O)N(Cc4ccc(N(C=O)c5ccccc5)cc4)c4ccccc43)[C@H]2C)cc1`, which z-score is on record?
Answer: Its z-score is -2.44.

Question: With `CN(C)CCCCCCNC(=O)[C@H]1C[C@H]2C(=O)N3CCC[C@H]3C(=O)N2[C@H]1c1ccc(O)cc1` as the compound, how does the z-score read?
Answer: The z-score was 0.472.

Question: With `O=C(CS)NCCCCCCNC(=O)[C@@H]1C[C@@H]2C(=O)NCC(=O)N2[C@@H]1c1cccc(OCCO)c1` as the compound, how does the z-score read?
Answer: The z-score was -0.217.

Question: With `COC(=O)[C@@]1(Cc2ccc(F)cc2)[C@H]2c3cc(C(=O)N(C)C)n(Cc4ccccc4)c3C[C@H]2CN1C(=O)c1ccccc1` as the compound, how does the z-score read?
Answer: The z-score was -0.946.

Question: With `C=CCNC(=O)[C@H]1[C@@H]2C(=O)O[C@@H](c3ccccc3)[C@@H](c3ccccc3)N2[C@@H](c2ccccc2OCCO)[C@]12C(=O)Nc1ccc(C#CCC(C(=O)OC)C(=O)OC)cc12` as the compound, how does the z-score read?
Answer: Its z-score is -7.81.

Question: For `COCCOC(=O)N1C(=O)[C@@]2(c3cc(C#CCNC(N)=O)ccc31)[C@H](C(=O)Nc1nc3ccccc3s1)[C@H]1C(=O)O[C@H](c3ccccc3)[C@H](c3ccccc3)N1[C@@H]2c1ccc(OCCO)cc1`, which z-score is on record?
Answer: The z-score was 0.114.

Question: With `C=CCOC(=O)[C@H]1[C@@H]2C(=O)O[C@@H](c3ccccc3)[C@@H](c3ccccc3)N2[C@@H](c2ccc(OCCOC(=O)[C@H]3C[C@H]4C(=O)N[C@@H](CCCC[N+](C)(C)C)C(=O)N4[C@H]3c3ccc(O)cc3)cc2)[C@]12C(=O)Nc1ccc(I)cc12` as the compound, how does the z-score read?
Answer: Its z-score is -0.13.

Question: Which z-score does the source give for `C=CCOC(=O)[C@H]1[C@@H]2C(=O)O[C@@H](c3ccccc3)[C@@H](c3ccccc3)N2[C@@H](c2ccc(OCCOC(=O)[C@H]3C[C@H]4C(=O)N[C@@H](CCCCN(C)C)C(=O)N4[C@H]3c3ccc(O)cc3)cc2)[C@]12C(=O)Nc1ccc(I)cc12` here?
Answer: Its z-score is -0.934.

Question: For `C=CCN1C(=O)[C@@]2(CC=C)N=C(c3ccc(OCCCO)cc3)O[C@H]2c2ccccc21`, which z-score is on record?
Answer: Its z-score is -3.88.
